Where “and” joins values, the source holds several entries; their conditions need not be identical. Identical values can stand only once. A number with no mark means an inactive call. Results filed as inconclusive are left out. A call without a number means that no potency is given here. Calls of active or inactive are those of the source. Calls come from the whole dose curve; as a rule, active = well fitted curve in the direction sought with a large enough effect; inconclusive = small, poorly fitted or top-dose-only effect, or another doubt; inactive = no such curve, though single readings can be large; an effect the other way counts as inactive or inconclusive.
Tested on: not listed separately
Test: HTS Assay for Allosteric Antagonists of the Human D2 Dopamine Receptor: Hit Validation in HTRF (AID 624455);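 note: stable D1 dopamine receptor cell line scored for blocking the D1 response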
Conditions: Cells stably expressing D1 dopamine receptor, inhibition mode; series mostly up to 46.1 µM
Summary of the method: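 Hits were examined in an HTRF assay using cells stably expressing the D1 dopamine receptor, scoring inhibition of the D1-mediated response. The preceding primary screen tracked calcium flux after an EC80 dopamine addition in force-coupled, inducible Hek293 Trex D2 cells.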

| Compound | outcome |
| --- | --- |
| O=c1c(O)c(-c2ccc(O)cc2O)oc2cc(O)cc(O)c12 | inactive |
| O=c1cc(N2CCOCC2)oc2c(-c3ccccc3)cccc12 | inactive |
| O=C1c2c(O)cc(O)cc2OC(c2ccc(O)c(O)c2)C1O (configuration not stated) | inactive |
| CC1(C)C(=O)N(CCN2CCC(C(=O)c3ccc(F)cc3)CC2)c2ccccc21 | inactive |
| CC(=O)N1CCN(c2ccc(OC[C@H]3CO[C@](Cn4ccnc4)(c4ccc(Cl)cc4Cl)O3)cc2)CC1 | inactive |
| CN(C)CCCC1(c2ccc(F)cc2)OCc2cc(C#N)ccc21 (configuration not stated) | inactive |
| Nc1ccn([C@@H]2O[C@H](CO)[C@@H](O)C2O)c(=O)n1 (some centres not stated) | inactive |
| COc1cc2nc(N3CCN(C(=O)C4CCCO4)CC3)nc(N)c2cc1OC (configuration not stated) | inactive |
| Cc1cc(O)c2c(c1)C(=O)c1cc(O)cc(O)c1C2=O | inactive |
| NC(=NCc1ccccc1)NC(=O)c1nc(Cl)c(N)nc1N | inactive |
| CC(C)c1ccc2c(c1)c(SC(C)(C)C)c(CC(C)(C)C(=O)O)n2Cc1ccc(Cl)cc1 | inactive |
| Cc1c(OCC(F)(F)F)ccnc1CS(=O)c1nc2ccccc2[nH]1 (configuration not stated) | inactive |
| CCOC(=O)C(C)Oc1cccc2c(=O)n(CC(=O)Nc3ccc4c(c3)OCCO4)ccc12 (configuration not stated) | inactive |
| Nc1nc(OCc2ccccc2)c2[nH]cnc2n1 | inactive |
| OC(CN1CCN(c2cccc(Cl)c2)CC1)C(c1ccccc1)c1ccccc1 (configuration not stated) | inactive |
| Oc1ccc(-c2nc(-c3ccc(F)cc3)c(-c3ccncc3)[nH]2)cc1 | inactive |
| O=c1c(O)c(-c2cc(O)c(O)c(O)c2)oc2cc(O)cc(O)c12 | inactive |
| NCCCCNCCCN | inactive |
| COc1ccccc1N1CCN(CCN(C(=O)C2CCCCC2)c2ccccn2)CC1 | inactive |
| CC(=O)O[C@H]1C(=O)[C@@]2(C)C([C@H](OC(=O)c3ccccc3)[C@]3(O)C[C@H](OC(=O)[C@H](O)[C@@H](NC(=O)c4ccccc4)c4ccccc4)C(C)=C1C3(C)C)[C@]1(OC(C)=O)CO[C@@H]1C[C@@H]2O (some centres not stated) | inactive |
| O=c1ccc2ccc(O)c(O)c2o1 | inactive |
| O=C1c2ccccc2-c2n[nH]c3cccc1c23 | inactive |
| NNc1nncc2ccccc12 | inactive |
| C[C@H](Cc1ccc(O)c(O)c1)[C@@H](C)Cc1ccc(O)c(O)c1 | inactive |
| O=C(CCc1ccc(O)cc1)c1c(O)cc(O)cc1O | inactive |
| Nc1nc(N)c(N=O)c(OCC2CCCCC2)n1 | inactive |
| O=C(O)c1cccnc1Nc1cccc(C(F)(F)F)c1 | inactive |
| O=C(c1ccccc1)c1ccc2n1CCC2C(=O)O (configuration not stated) | inactive |
| CC1(C)NC(=O)N(c2ccc([N+](=O)[O-])c(C(F)(F)F)c2)C1=O | inactive |
| Oc1ccc2ccccc2c1SSc1c(O)ccc2ccccc12 | inactive |

Tested on: not listed separately
Test: qHTS assay for environmental chemicals that activate the Aryl hydrocarbon Receptor (AhR) signaling pathway (AID 651777); note: nearly all actives have a fitted effect of over 15% in size; note: potency is the fitted concentration of half-maximal effect
Conditions: 1A2-DRE human hepatoma cells, luciferase, 24 h; activation: hits give high values
Summary of the method: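 Concentration–response screening used 1,200 1A2-DRE cells per well, 24 hr compound exposure (37 C, 5% CO2), and One-Glo luminescence as the AhR-driven CYP1A2 reporter signal.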

| Compound | activation [%] | Potency |
| --- | --- | --- |
| O=c1c(O)c(-c2ccc(O)cc2O)oc2cc(O)cc(O)c12 | 4.65 |  |
| Cc1cc(O)c2c(c1)C(=O)c1cc(O)cc(O)c1C2=O |  | 44.7 µM (active) |
| CC1(C)NC(=O)N(c2ccc([N+](=O)[O-])c(C(F)(F)F)c2)C1=O | 1.77 |  |

Molecular target: Peroxisome proliferator-activated receptor alpha (Homo sapiens) (UniProt Q07869)
Test: qHTS assay for small molecule agonists of the peroxisome proliferator-activated receptor alpha (PPARalpha) signaling pathway (AID 651778)
Conditions: PathHunter PPARalpha complementation, chemiluminescence, 6 h; hits give high values
Summary of the method: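 Chemiluminescence from complemented enzyme reported PPARalpha activation in cells after 6 hr of compound treatment at 37 C. The detection reagent was incubated for 60 min at room temperature, and compounds were scored as agonists.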

Chain of Peroxisome proliferator-activated receptor alpha (Homo sapiens) (Q07869 whole entry, looked up): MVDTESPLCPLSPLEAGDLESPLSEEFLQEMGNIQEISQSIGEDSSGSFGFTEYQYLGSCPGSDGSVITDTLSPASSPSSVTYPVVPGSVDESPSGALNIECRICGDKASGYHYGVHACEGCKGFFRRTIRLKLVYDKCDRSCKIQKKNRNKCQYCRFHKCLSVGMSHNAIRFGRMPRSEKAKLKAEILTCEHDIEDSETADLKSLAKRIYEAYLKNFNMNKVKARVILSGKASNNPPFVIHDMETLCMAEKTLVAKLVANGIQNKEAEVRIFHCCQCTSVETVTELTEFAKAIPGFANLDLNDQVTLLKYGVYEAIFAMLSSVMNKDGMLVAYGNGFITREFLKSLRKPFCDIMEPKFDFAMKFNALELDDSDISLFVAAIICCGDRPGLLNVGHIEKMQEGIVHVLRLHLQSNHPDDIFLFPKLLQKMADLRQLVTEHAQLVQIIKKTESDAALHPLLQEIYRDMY

| Compound | max response |
| --- | --- |
| O=c1c(O)c(-c2ccc(O)cc2O)oc2cc(O)cc(O)c12 | -3.16% |
| CC(=O)N1CCN(c2ccc(OC[C@H]3CO[C@](Cn4ccnc4)(c4ccc(Cl)cc4Cl)O3)cc2)CC1 | -0.168% |
| Cc1cc(O)c2c(c1)C(=O)c1cc(O)cc(O)c1C2=O | -5.19% and -6.73% |
| CC1(C)NC(=O)N(c2ccc([N+](=O)[O-])c(C(F)(F)F)c2)C1=O | -2.93% |

Reference: PubChem BioAssay (NCATS)
